Compounds with a hit are over-represented: about 10% of the library has one in this group of screens.
SW480 rereplic – induces DNA re-replication in SW480 colon adenocarcinoma cells; actives 1.8% (n = 340,000); AID 624297; Potency, µM (doses to about 46.1 µM), inactives show at the highest dose re-replication activation, hits mostly activators; SW480 DNA re-replication, Hoechst DNA content imaging, 48 h; note: % of control where 0% means no effect; nearly all actives have a fitted effect of over 55% in size
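Compounds, transferred as 23 nL by pin tool, were incubated with cells for 48 hr; DNA content per nucleus was then quantified by Hoechst staining and fluorescence plate imaging.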
RORgamma inh – ROR gamma (mouse) transcription inhibition; P51450; actives 5.4% (n = 310,000); Drosophila S2 Gal4-RORgamma UAS-luciferase reporter, 20 h; Potency, µM (doses to about 53.6 µM), for the others: at the highest dose activity change, negative = inhibition, most hits filed as inhibitors; note: % is set by controls: 0 for no effect and ±100 for the full control effect; nearly all actives have a fitted effect of over 60% in size
Target sequence (P51450 whole entry, looked up, the tested form may be a part): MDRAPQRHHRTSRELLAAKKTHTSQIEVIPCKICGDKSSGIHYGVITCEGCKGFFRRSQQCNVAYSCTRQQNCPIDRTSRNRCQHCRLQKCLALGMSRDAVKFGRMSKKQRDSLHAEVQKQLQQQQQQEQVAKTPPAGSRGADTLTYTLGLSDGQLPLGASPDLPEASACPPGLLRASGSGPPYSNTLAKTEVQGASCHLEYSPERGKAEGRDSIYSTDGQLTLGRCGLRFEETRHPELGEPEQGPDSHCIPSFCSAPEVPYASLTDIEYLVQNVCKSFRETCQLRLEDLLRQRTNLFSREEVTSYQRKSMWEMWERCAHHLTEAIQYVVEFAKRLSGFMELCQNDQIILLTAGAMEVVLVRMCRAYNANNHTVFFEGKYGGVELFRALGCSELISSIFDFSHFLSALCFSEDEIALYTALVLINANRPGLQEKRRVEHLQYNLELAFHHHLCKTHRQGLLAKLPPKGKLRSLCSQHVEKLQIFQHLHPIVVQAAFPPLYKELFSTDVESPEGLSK
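In this cell-based reporter format, copper sulfate (700 uM final) drives Gal4–ROR gamma fusion expression from a metallothionein promoter in Drosophila Schneider cells; compounds preincubated 1 hr, reporter read after 20 hr at ambient temperature.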
VP16 counter – counter-screen for ROR gamma inhibitors: Gal4-VP16 reporter | AID 2546 | Drosophila S2 Gal4-VP16 UAS-luciferase, luminescence, 20 h | actives 3.5% (n = 310,000) | Potency, µM (highest dose often 53.6 µM), without a hit: at the top dose activity, negative = inhibition, usual class: inhibitors;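 note: Gal4-VP16 expression switched on by copper sulfate through the metallothionein promoter; % is set by controls: 0 for no effect and ±100 for the full control effect; nearly all actives have a fitted effect of over 50% in size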
KB-3-1 cytotox – kills parental KB-3-1 adenocarcinoma cells | KB-3-1 viability, CellTiter-Glo ATP luminescence, 72 h | Potency, µM (series often up to 46.1 µM), hits mostly cytotoxic | actives 1.4% (n = 400,000) | AID 1347075; note: % is set by controls: 0 for no effect and ±100 for the full control effect; nearly all actives have a fitted effect of over 60% in size
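Cytotoxicity in the drug-sensitive parental line KB-3-1 was scored as loss of CellTiter-Glo luminescence following 72 h incubation with compound. Values come from curve fitting of normalized concentration-response data.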
MCF10A rerep – DNA re-replication induction in MCF 10a cells. MCF 10A DNA re-replication, Hoechst nuclear intensity, 48 h. Potency, µM (titrated, usually from 46.1 µM), without a hit: at the top dose activity, positive = re-replication, usual class: activators. actives 2.9% (n = 350,000). AID 624296; note: % of control where 0% means no effect; nearly all actives have a fitted effect of over 50% in size
KB-V1 MDR tox – KB-V1 MDR subline cytotoxicity. KB-V1 MDR cells viability, CellTiter-Glo, 72 h. Potency, µM (series often up to 46.1 µM), usual class: cytotoxic. actives 3.4% (n = 400,000). AID 1347076; note: % is set by controls: 0 for no effect and ±100 for the full control effect; nearly all actives have a fitted effect of over 60% in size
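KB-V1 MDR subline cells in DMEM (phenol-red free, 10% FBS) exposed to compounds in qHTS concentration series for 72 h at 37 degrees C. Viability read by CellTiter-Glo luminescence; concentration-effect curves fitted after normalization and correction.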
Starred values were filed as active, the others as inactive; i = inactive; ? = inconclusive; · = not tested or not shown; [ ] = another dose, or the depositor's remark. Calls come from the whole dose curve; as a rule, active = well fitted curve in the direction sought with a large enough effect; inconclusive = small, poorly fitted or top-dose-only effect, or another doubt; inactive = no such curve, though single readings can be large; an effect the other way counts as inactive or inconclusive. Potency is the fitted concentration of half-maximal effect.

SMILES | SW480 rereplic | RORgamma inh | VP16 counter | KB-3-1 cytotox | MCF10A rerep | KB-V1 MDR tox
CC1CCN(C(=O)c2cc3nc(-c4ccccc4)cc(-c4ccccc4)n3n2)CC1 | 15% | 23% | 8% | i | 16µM* | i
COc1ccc(N(CC(=O)Nc2cccc(Cl)c2)S(=O)(=O)c2c(C)[nH]c(=O)[nH]c2=O)cc1 | · | · | · | i | · | i
CCN(CC)c1ccc(C(NC(=O)C(C)C)c2ccc3cccnc3c2O)cc1 (centres undefined) | · | · | · | i | · | ?
O=C(Cc1ccc2ccccc2c1)Nc1nnc(-c2ccncc2)s1 | · | · | · | i | · | i
COCCN1C(=O)COc2ccccc2C1C(=O)Nc1c(C)cccc1C (centres undefined) | · | · | · | i | · | i
Cc1ccccc1NC(=S)N1CCN(c2ccccc2Cl)CC1 | -1%[9.22 µM] | 7.1µM* | 7.1µM* | i | 2% | i
CCNc1nc(Oc2ccc(C#N)cc2)cc(C(F)(F)F)n1 | 9% | -13% | -2% | 18µM* | -14% | 3.3µM*
COc1ccccc1-c1cn(CC[C@H]2CC[C@@H](NS(=O)(=O)c3ccccc3C)[C@@H](CO)O2)nn1 | · | · | · | i | · | i
CC1Cc2cc(-c3csc(NC(=O)Cc4ccccc4)n3)ccc2N1S(C)(=O)=O (centres undefined) | 2% | 3% | -13% | 21µM* | 16% | 3.3µM*
O=C(O)CCC[C@H](O)\C=C/C=C/C=C/[C@H](O)C/C=C\CCCCCO | · | ? | -6% | · | · | ·
Cc1nn(CC(=O)NC2CCCCC2)c(=O)c2cc3cc(F)ccc3n12 | · | · | · | i | · | ?
Cc1ccc(CN2CCN(Cc3cccc4c3OCO4)CC2CCO)cc1 (centres undefined) | -3% | 3% | -1% | i | -9% | i
COc1ccc(OC)c(CNc2ncnc3onc(-c4ccc(Cl)cc4)c23)c1 | · | · | · | 5.8µM* | · | 8.2µM*
Cc1ccc(/C=C2\SC(=S)N(CCCC(=O)N3CCOCC3)C2=O)cc1 | ? | 3.2µM* | ? | ? | ? | i
CC(C)Nc1nc(NC(N)=S)nc(NC(C)(C)C)n1 | 2% | 11µM* | ? | ? | ? | i
c1ccc(-c2nnc(OCc3cccnc3)c3ccccc23)cc1 | 1% | 20% | -15% | i | -11% | i
COC(=O)c1ccc(C(NC(=O)OCc2ccccc2)/C(=C/[C@@H](C)C(=O)N(C)Cc2ccccc2)c2cccnc2)cc1 (some centres undefined) | · | 35% | -12% | · | · | ·
COc1ccccc1C(=O)Nc1ccc(C(=O)OCc2cc(=O)n3nc(C4CC4)sc3n2)cc1 | · | · | · | i | · | i
COc1nc(NCCc2ccc(OC)c(OC)c2)nc(OC)n1 | -5% | 34% | 7% | i | -2% | i
O=C(NCC1CCCO1)c1cnn2c(C(F)F)cc(C3CC3)nc12 (centres undefined) | -2% | 33% | 12% | i | 3% | 6.5µM*
CC(=O)Nc1ccc(/C=C/c2nc3ccccc3s2)cc1 | · | · | · | i | · | i
CCN(C(=O)CN1C(=S)NC(C)(C)CC1C)c1ccc(C)c(C)c1 (centres undefined) | 1% | 7.1µM* | ? | i | 4% | ?
CCOC(=O)N1CCN(C(=O)c2cnn3c(C)c(Cc4ccc(C)cc4)c(C)nc23)CC1 | -6% | -5% | 2% | i | 4% | 3.7µM*
O=C(N/N=C/c1ccsc1)c1cc(-c2cccs2)nc2ccccc12 | 6.5µM* | 4µM* | 4.5µM* | ? | 5.8µM* | 13µM*
c1ccc(-c2cn3nc4c(nc3n2)CCCC4)cc1 | ? | 5µM* | ? | ? | ? | ?
Cc1ccnc(NC(=S)N2CCN(c3ccc(Cl)cc3)CC2)c1 | · | · | · | i | · | i
NC(=S)N1CCCc2ccccc21 | -2% | 6.3µM* | ? | i | 2% | i

Source: PubChem (National Center for Advancing Translational Sciences (NCATS))
